Screening data from PubChem BioAssay.
FLuc counter: firefly luciferase modulation, counter-screen for miR-21 project; hit rate 6.9% among 360,000; Potency, µM (series often up to 57.5 µM), actives largely listed as inhibitors; AID 588342; purified FLuc, Km substrates, luminescence inhibition; note: nearly all actives have a fitted effect of over 55% in size
Target sequence (P08659 whole entry, looked up): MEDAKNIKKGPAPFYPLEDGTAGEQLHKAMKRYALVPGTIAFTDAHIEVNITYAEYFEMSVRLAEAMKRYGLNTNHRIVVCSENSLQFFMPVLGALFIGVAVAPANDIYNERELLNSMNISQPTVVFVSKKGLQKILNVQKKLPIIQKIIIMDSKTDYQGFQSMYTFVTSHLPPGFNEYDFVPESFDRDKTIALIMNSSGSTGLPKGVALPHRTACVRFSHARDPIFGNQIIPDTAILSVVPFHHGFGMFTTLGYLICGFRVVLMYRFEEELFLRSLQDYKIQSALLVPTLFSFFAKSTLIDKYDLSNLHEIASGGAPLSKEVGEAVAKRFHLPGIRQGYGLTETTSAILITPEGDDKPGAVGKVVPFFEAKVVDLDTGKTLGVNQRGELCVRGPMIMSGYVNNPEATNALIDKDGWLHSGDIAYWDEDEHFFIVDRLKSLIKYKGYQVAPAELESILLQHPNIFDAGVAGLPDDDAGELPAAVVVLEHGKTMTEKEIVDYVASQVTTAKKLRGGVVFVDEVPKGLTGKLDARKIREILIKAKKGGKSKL
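Biochemical qHTS of compounds, final roughly 60 µM downward over six points, against 10 nM purified firefly luciferase using Km concentrations of substrates (10 uM D-luciferin, 10 uM ATP) in Tris acetate pH 7.5 buffer; luminescence output.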
SMN2 splice enh: SMN2 splice variant enhancement | Potency, µM (highest dose often 46.1 µM), actives largely listed as activators | HEK293 SMN2-luciferase splicing reporter, luminescence, 30-36 h | AID 1458 | hit rate 2.8% among 210,000; note: nearly all actives have a fitted effect of over 55% in size
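HEK293 cells carry an SMN2 […]–luciferase reporter in which exon 7 inclusion puts luciferase in frame. Cells were plated 10-12 h before compound addition, then incubated 30-36 h at 37C. ONE-Glo luminescence was read; sodium butyrate at 4.5 mM final served as control.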
Rab9 prom act: activators of Rab9 promoter; Huh7 Rab9 promoter-luciferase reporter, luminescence, 24 h; Potency, µM (titrated, usually from 9.22 µM), most hits filed as activators; hit rate 2.8% among 320,000; note: nearly all actives have a fitted effect of over 60% in size
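Measured in stably transfected Huh7 cells bearing a Rab9 promoter–luciferase construct: 24 h compound treatment at 37 °C, followed by luminescence detection.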
KinaseGlo FLuc: Kinase-Glo luciferase inhibition (counter-screen); hit rate 0.28% among 200,000; Potency, µM (top dose mostly 38.3 µM), usual class: inhibitors; AID 1379; Q27757; Kinase-Glo luciferase, ATP luminescence, 8 min; note: nearly all actives have a fitted effect of over 60% in size
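Compounds were added to a substrate mix at pH 7.2 (50 mM imidazole, 10 uM ATP, within the enzyme's linear range), followed by Kinase-Glo detection reagent; luminescence was measured after 8 minutes at ambient temperature.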
NPC1 prom act: NPC1 promoter activation | Huh7 NPC1 promoter luciferase reporter, 24 h | Potency, µM (doses to about 9.22 µM), actives largely listed as activators | hit rate 2.4% among 320,000 | AID 485313; note: nearly all actives have a fitted effect of over 60% in size
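Huh7 cells stably carrying NPC1 promoter–luciferase, plated in Opti-MEM with 10% FBS for 2 h, were exposed to compound in DMSO for 24 h at 37 °C; luciferase reagent was added for 10 min and luminescence read.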
A number is an active result; – = inactive; ? = inconclusive; · = no result shown; [ ] = another dose, or the depositor's remark. Only some compounds are listed: those with a hit (about 7.3% of all), similar ones and a draw of the others. Calls come from the whole dose curve; as a rule, active = well fitted curve in the direction sought with a large enough effect; inconclusive = small, poorly fitted or top-dose-only effect, or another doubt; inactive = no such curve, though single readings can be large; an effect the other way counts as inactive or inconclusive.

SMILES	FLuc counter	SMN2 splice enh	Rab9 prom act	KinaseGlo FLuc	NPC1 prom act
O=S(=O)(O)c1ccc2cc(N=Nc3cc(S(=O)(=O)O)c4cccnc4c3O)ccc2c1	·	–[9.22 µM]	·	–[7.66 µM]	·
COc1ccc2c(c1)c(=O)c(C(=O)c1ccc(C)c(C)c1)cn2CC(=O)Nc1ccc2c(c1)OCCO2	–	–	·	·	·
c1ccc(-c2noc(-c3ccc4c(c3)OCO4)n2)nc1	0.24µM	0.5µM	?	2.8µM	?
Cc1ccc(C(=O)Cn2cnc3ccccc3c2=O)cc1C	19µM	?	·	–	·
Cc1c(C)n(Cc2ccccc2)c2ccc(C(=O)OCCN(C)C)cc12	21µM	·	–	–	–
Cc1cc(C)c(OCC(=O)Nc2nc3ccccc3[nH]2)c(C)c1	–	–	–	–	–
Clc1ccc(Oc2cnc3ccccc3n2)cc1	?	–	–	–	–
Cc1c(CN(C)C(=O)c2cc(-c3ccccc3)nc3ccc(Br)cc23)cnn1C	?	–	·	·	·
Cc1ccc(NC(=S)c2ccccc2)cc1	4.8µM	–[1.84 µM]	2.5µM	–	?
Cc1oc(=O)c(NC(=O)c2ccccc2)cc1C(=O)c1ccccc1	15µM	–	2.2µM	–	?
Cc1cccc(-n2ncc3c(NC4CCCC4)ncnc32)c1	3.01µM	·	·	·	·
CCCn1c(SCC(O)c2cccc(OC)c2)nc2ccccc21 (configuration not stated)	–	–	·	·	·
COc1cc(NC(=O)c2nnn(CC(=O)Nc3ccccc3)c2N)cc(OC)c1	–	·	·	·	·
Cc1ccc(O)c(NC(=O)c2nc3nc(C)cc(C(F)F)n3n2)c1	–	–	·	·	·
O=[N+]([O-])c1ccc(Cc2nnc(-c3ccc(F)cc3)o2)cc1	–	–	1µM	–	?
O=C(Nc1ccc2ccccc2c1)c1cccc([N+](=O)[O-])c1	12µM	·	?	·	?
N/C(=N\OC(=O)Nc1ccccc1)c1ncc(C(F)(F)F)cc1Cl	12µM	–	?	–	–
Cc1oc2c(cc(NS(=O)(=O)c3ccc(F)cc3)c3ccccc32)c1C(=O)OCc1ccccc1	–	–	·	·	·
Cc1ccc(Cl)cc1N1CCN(C(=O)c2ccc3c(c2)CCN3S(=O)(=O)c2ccccc2)CC1	–	–	·	·	·
O=C(/C=C\Nc1ccccn1)c1ccc(Cl)cc1	0.19µM	1µM	0.1µM	?	0.282µM
COc1ccc(C(=O)/C=C/c2ccc3c(c2)OCCO3)cc1	1.7µM	·	?	·	–
COc1ccc(N(C)C(=O)Cn2cc(S(=O)(=O)N3CCN(c4ccccc4F)CC3)c3ccccc3c2=O)c(OC)c1	–	–	·	·	·
CCOc1ccc2nc(NC(=O)CS(=O)(=O)c3ccc(Cl)cc3)sc2c1	–	·	·	·	·
CCC(=O)Nc1sc2c(c1C(N)=O)CCC2	–	–	–	–	–
O=C(/C=C/c1ccc([N+](=O)[O-])cc1)c1ccco1	–	·	–	·	–
SMILES	FLuc counter	SMN2 splice enh	Rab9 prom act	KinaseGlo FLuc	NPC1 prom act
O=C(NCCN1CCCCC1)c1ccc(Cn2c(SCc3ccccc3)nc3cccnc32)cc1	12µM	–	·	·	·
CC(C)c1ccc(NC(=O)C2=NNC(=O)CC2)cc1	12µM	·	3.16µM	·	2.82µM
O=C(Cn1nnc2ccccc21)OCc1ccccc1	21µM	·	–	·	–
Cc1cccc(CC(=O)NC2CC(=O)N(c3ccccc3)C2)c1 (configuration not stated)	–	·	·	·	·
Cc1ccc(S(=O)(=O)CCC(=O)Nc2ccc3nc(C)sc3c2)cc1	–	–	–	–	–
CCn1cc(C(=O)N(C)Cc2ccccc2)c(=O)c2cc(S(=O)(=O)N3CCc4ccccc4C3)ccc21	–	–	·	·	·
CCCCOc1ccc(-n2nc(C)cc2C)nn1	17µM	–	?	–	?
CCc1ccc(-c2nc(SCC(=O)c3c(N)n(C4CC4)c(=O)[nH]c3=O)n[nH]2)cc1	2.1µM	·	–	·	–
CC1(C)Cc2nc3sc(C(=O)NCCO)c(N)c3cc2CO1	27µM	?	–	–	–
Nc1nn(-c2cccc(F)n2)cc1-c1ccc(Cl)cc1	0.95µM	18µM	0.45µM	–	2.5µM
O=C(N/N=C/c1cccs1)c1ccc2ccccc2c1	11µM	·	?	·	–
Cc1ccc(CONC(=O)c2ccccc2)cc1	15µM	·	?	·	?
O=C(CN1C(=O)CCc2cc(S(=O)(=O)N3CCOCC3)ccc21)NCc1ccccc1Cl	–	·	·	·	·
O=C(NCCc1ccc(Cl)cc1)c1ccc2c(c1)N(Cc1ccccc1)CCS2	–	?	·	·	·
Cc1cn(S(=O)(=O)c2ccc(F)c(Cl)c2)cn1	–	–	·	·	·
Cc1ccc(C2=Nc3cccnc3C(c3ccccc3)=NN2)cc1	11µM	13µM	3.2µM	–	3.5µM
